Test results from PubChem BioAssay (NCATS).
Results filed as inconclusive are left out. Entries that show only a call come without a potency. Active and inactive are the calls of the source. Calls follow the shape of the dose curve; as a rule, active = well fitted cell-killing curve with a large enough effect; inconclusive = small, poorly fitted or top-dose-only effect; inactive = no such curve, though single readings can be large or run the other way.

Experiments:
[1] = qHTS of pediatric cancer cell lines to identify multiple opportunities for drug repurposing: Primary screen for Rh30 cells (AID 1347107); conditions: Rh30 rhabdomyosarcoma viability, CellTiter-Glo luminescence, 48 h; series mostly up to 46 µM; also: nearly all actives have a fitted effect of over 75% in size
In short: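 Cells (500-1,000/well) rested 5 h, then received compounds for 48 h; metabolically active cells were measured by CellTiter-Glo luminescence. Final concentrations spanned up to 46 µM (MIPE, 11-point) or 0.59 nM-46 µM (NPC, 8-point) in primary screens, 11-point in follow-ups.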

[2] = qHTS of pediatric cancer cell lines to identify multiple opportunities for drug repurposing: Primary screen for Rh41 cells (AID 1347108); conditions: Rh41 rhabdomyosarcoma viability, CellTiter-Glo luminescence, 48 h; series mostly up to 46 µM; also: nearly all actives have a fitted effect of over 70% in size
In short: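 Phenotypic viability qHTS, 48 h compound exposure, CellTiter-Glo luminescence read-out; multi-concentration dosing so that potency and efficacy derive directly from the primary screen's curves.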
Potency is read from the fitted curve at half-maximal effect.

SMILES | Potency [1] | Potency [2]
C[C@]12CC[C@H](O)CC1=CCC1C2CC[C@]2(C)C(n3cnc4ccccc43)=CCC12 (stereo partly drawn) | inactive | 
CCCCCN(CCC12CC3CC(CC(C3)C1)C2)C(=O)NCCCc1ccncc1 | inactive | 
O=C(CCCCCCNC(=O)c1cnc(N(c2ccccc2)c2ccccc2)nc1)NO | 14.8 µM (active) | 9.35 µM (active)
COc1cc(OC2CCN(C)CC2)ccc1Nc1ncc2c(n1)n(C1CCCC1)c(=O)n2C | 20.9 µM (active) | 18.7 µM (active)
CNc1nccc(-c2cccnc2Oc2cc(C(=O)Nc3cccc(C(F)(F)F)c3)ccc2C)n1 | inactive | 
COc1cc2c(cc1-c1c(C)noc1C)ncc1[nH]c(=O)n([C@H](C)c3ccccn3)c12 | 23.5 µM (active) | 9.35 µM (active)
Nc1nc(Nc2ccc(S(N)(=O)=O)cc2)nn1C(=O)c1c(F)cccc1F | inactive | 14.8 µM (active)
c1nc2nc(Nc3ccc(N4CCOCC4)cc3)nc(NC3CCCCC3)c2[nH]1 | 11.8 µM (active) | 5.9 µM (active)
Nc1ccc(S(=O)(=O)Nc2ncccn2)cc1 | inactive | inactive
CCOc1ccccc1OCCNC(C)Cc1ccc(OC)c(S(N)(=O)=O)c1 (stereo not drawn) | inactive | inactive
O=c1[nH]c(=O)n(C2CCCO2)cc1F (stereo not drawn) | inactive | inactive
Cn1cncc1[C@@](N)(c1ccc(Cl)cc1)c1ccc2c(c1)c(-c1cccc(Cl)c1)cc(=O)n2C | 14.8 µM (active) | 14.8 µM (active)
CC(C)Nc1cc(C(F)(F)F)cc2nc(NC(=O)c3cccnc3)nn12 | inactive | inactive
